Each structure is given as a SMILES string. Compounds without any hit were thinned out: in the full panel of roughly 83,000, 20% have a hit.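 The test compound was applied at a single concentration to cells in 96-well plates for 48 hours, and percent growth was recorded.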 Activity calls are given as the source filed them. How the source made its calls: active means growth percent below 10; inactive means the rest.

The test deals with KM12 colon. The test can be described thus: NCI-60 one-dose screen, 48 h (100 = growth as untreated, 0 = no growth, -100 = all killed). The following applies: 10 µM unless noted.
With `CCSc1nnc(Nc2ccc(C(C)C)cc2)s1`, the growth was 83.9% (inactive).

`O=C(Cc1c(F)cccc1Cl)Nc1ccc(S(=O)(=O)Nc2ncccn2)cc1`: the growth was 111% (inactive).

As for `CC1(C)OC2COC3(C(=O)O)OC(C)(C)OC3C2O1` (centres undefined), the growth was 98.4% (inactive).

`COc1cc(-n2nc(C(=O)Nc3ccc(C(=O)O)cc3)nc2-c2ccccc2)cc(OC)c1OC`: the growth is 105% (inactive).

As to `CN1CCN(CCCOc2ccc3nc(Nc4ccc(C(F)(F)F)c(Cl)c4)ccc3c2)CC1`, the growth was -14.3% (active).

On to `COc1ccc(S(=O)(=O)NCCNc2nccc(-c3c(-c4ccccc4)nc4sccn34)n2)cc1`, for which the growth was 9.45% (active).

For the compound `O=c1[nH]c(-c2cn(-c3ccc(Cl)cc3)nn2)nc2ccccc12`, the growth was 84.7% (inactive).

As to `COc1ccc(S(=O)(=O)Nc2cc(/C=C\c3cc(OC)c(OC)c(OC)c3)cc(OC)c2OC)cc1OC`, the growth is 21.7% (inactive).

As to `COc1ccc(-c2nc3sccn3c2-c2ccnc(NCCNS(=O)(=O)c3ccc(C(F)(F)F)cc3)n2)cc1`, the growth was 4.4% (active).

Turning to `CCN(CC)CCSc1c2ccc(Cl)cc2nc2ccc(OC)cc12`, the growth was 99.1% (inactive).

Turning to `COc1ncc(-c2ccc3ncnc(Nc4cccc(Cl)c4)c3c2)cc1NS(=O)(=O)CCN1CCOCC1`, the growth is 26% (inactive).

On to `O=c1[nH]c(CN2CCN(c3ccccc3F)CC2)nc2sc3c(c12)CCC3`, for which the growth is 106% (inactive).

Take `O=C(Nc1cccc(Cl)c1)c1cc([N+](=O)[O-])ccc1O`: the growth is 43.1% (inactive).

Take `Cc1cc(N/C=c2\sc3ncnn3c2=O)no1`: the growth is 84.3% (inactive).

As for `c1ccc2c(c1)Oc1ccccc1C2C1c2ccccc2Oc2ccccc21`, the growth is 95.2% (inactive).

In the case of `CC(C)CCN(CCCNc1c2c(nc3ccccc13)CCCC2)CCC(C)C`, the growth was 105% (inactive).

Consider `COc1cc(/C=C/C(=O)c2ccccc2O)ccc1OCCCOc1cc2c(cc1OC)C(=O)N1CCC[C@H]1C=N2`, for which the growth is -18.3% (active).

Take `O=C1NC(Cc2c[nH]c3ccccc23)C(=O)N1Cc1ccc(Cl)cc1` (centres undefined): the growth is 99.3% (inactive).

Consider `COc1ccc(C2CC(c3cccs3)=NN2c2ccc(S(=O)(=O)NC(=O)NCc3cccc(OC)c3)cc2)cc1` (centres undefined), for which the growth was 98.5% (inactive).

`CCOC(=O)C1=C(CSC(=S)N(C2CCCCC2)C2CCCCC2)N(C)C(=O)NC1c1ccccc1` (centres undefined): the growth is 55.7% (inactive).

On to `COc1cccc2nc(Nc3ccc(NC(=O)c4ccc5ncccc5c4)cc3)ccc12`, for which the growth was 65.6% (inactive).

On to `Cc1cc(NC(=O)COC(=O)c2sc3cc(F)ccc3c2Cl)no1`, for which the growth was 108% (inactive).

Take `CC/C=C\C[C@H](O)C/C=C1/C(=O)C(Cl)=C[C@@H]1C/C=C\CCCC(=O)O`: the growth was 46.4% (inactive).

With `O=Nc1c(-c2c(O)[nH]c3ccc([N+](=O)[O-])cc23)[nH]c2ccc(O)cc12`, the growth was -33% (active).

As to `O=C(Nc1ccc(F)cc1)c1cc([N+](=O)[O-])ccc1O`, the growth is 51.6% (inactive).

In the case of `Cc1ccc(S(=O)(=O)OCC(=O)Nc2ccc(C(=O)O)c(O)c2)cc1`, the growth was 110% (inactive).

Take `Cc1cc(C)c(NC(=O)c2sc3nc4c(cc3c2N)CN(Cc2ccccc2)CC4)c(C)c1`: the growth is 19.4% (inactive).

With `COc1ccc(-c2nnc(COc3ccc(NS(=O)(=O)c4ccc(OC)cc4)cc3F)o2)cc1`, the growth is 73.4% (inactive).

Consider `Cc1ccc2nc(-c3c(CCCO)noc3N)[nH]c(=O)c2c1`, for which the growth was 102% (inactive).

Take `O=[N+]([O-])c1ccc(S(=O)(=O)N2CCN(c3ccnc4cc(Cl)ccc34)CC2)c([N+](=O)[O-])c1`: the growth is 103% (inactive).

`CCN(Cc1ccc(CN(CC)C(=O)C(Cl)(Cl)Cl)cc1)C(=O)C(Cl)(Cl)Cl`: the growth is 81.5% (inactive).

As for `COc1ccc(Cn2cc(COc3cc(/C=C/C(=O)c4cc(OC)c(OC)c(OC)c4)ccc3OC)nn2)cc1`, the growth was 15.8% (inactive).

For the compound `N#CC1=C(N)n2nc(-c3ccncc3)nc2NC1c1cccc2ccccc12` (centres undefined), the growth was 97.6% (inactive).

For the compound `COc1ccc(/C=C/C(=O)c2ccc(B(O)O)cc2)cc1O`, the growth is 9.39% (active).

As for `Nc1nc(-c2ccccc2)cs1`, the growth is 106% (inactive).

On to `NS(=O)(=O)c1ccc(NCC(=O)Nc2ccc(-c3nc4ccccc4s3)cc2)cc1`, for which the growth was 61.6% (inactive).

Turning to `COc1cc(Br)c(OC)cc1Br`, the growth was 76.3% (inactive).

Take `COc1cc(NS(C)(=O)=O)ccc1Nc1c2ccc([N+](=O)[O-])cc2nc2c(C)cccc12`: the growth was -29.1% (active).

In the case of `O=C(Nc1ccc(I)cc1)c1cccc([N+](=O)[O-])c1O`, the growth is 14.1% (inactive).
